# Experimental data from article PMC7862700, “An all-to-all approach to the identification of sequence-specific readers for epigenetic DNA modifications on cytosine”.
# How the values were obtained:
# Experiment in all cases: DAPPL (digital affinity profiling via proximity ligation, sequencing); 10 mM Tris-HCl pH 7.5, 50 mM NaCl, 1 mM DTT, 4% glycerol, room temperature, 30 min; GST-TFs on glutathione beads, 16-mer random dsDNA library, 0.1% formaldehyde crosslink after washing; high values mean tight binding
# FEV = biological target: T1, FEV (Homo sapiens, UniProt Q99581 1-238); details: protein: recombinant; tags: N-terminal GST; dsDNA, one strand shown
# T1 sequence: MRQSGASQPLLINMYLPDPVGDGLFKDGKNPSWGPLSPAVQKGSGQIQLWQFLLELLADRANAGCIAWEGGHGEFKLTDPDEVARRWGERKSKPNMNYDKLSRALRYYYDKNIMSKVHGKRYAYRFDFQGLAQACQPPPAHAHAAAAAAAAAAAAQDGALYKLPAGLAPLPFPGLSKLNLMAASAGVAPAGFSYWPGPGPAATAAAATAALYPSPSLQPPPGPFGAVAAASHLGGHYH
# In short: (§1)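 Beads coated with glutathione captured GST-fused human transcription factors that had been expressed in yeast, and the factors were then given DNA barcodes and pooled with a tag-only sample. The pools were incubated with 200 nmole of a random double-stranded 16-mer DNA library in Tris/NaCl/DTT/glycerol buffer for 30 min at room temperature, washed, crosslinked with 0.1% formaldehyde and proximity-ligated with BsaI/T4 ligase at 37 °C for 1 h. PCR amplification and Illumina NextSeq500 sequencing came last. Binding signal is each hexamer's read frequency for a factor divided by its frequency for the tag-only sample.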
# ETV5 = ETV5 (Homo sapiens, UniProt P41161 1-510); details: protein: recombinant; tags: N-terminal GST; dsDNA, one strand shown
# In short: as §1
# HSF1 = HSF1 (Homo sapiens, UniProt Q00613 1-529); details: protein: recombinant; tags: N-terminal GST; chain copies: 3; dsDNA, one strand shown
# In short: as §1
# SPIC = biological target: T2, SPIC (Homo sapiens, UniProt Q8N5J4 1-248); details: protein: recombinant; tags: N-terminal GST; dsDNA, one strand shown
# T2 sequence: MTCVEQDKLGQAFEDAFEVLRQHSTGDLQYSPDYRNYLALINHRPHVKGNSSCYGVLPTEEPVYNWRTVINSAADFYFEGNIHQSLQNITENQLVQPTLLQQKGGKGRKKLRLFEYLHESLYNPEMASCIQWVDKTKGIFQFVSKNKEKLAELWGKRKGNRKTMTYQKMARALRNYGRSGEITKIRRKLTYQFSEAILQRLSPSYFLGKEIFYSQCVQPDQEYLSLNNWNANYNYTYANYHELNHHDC
# In short: as §1
# ELF4 = ELF4 (Homo sapiens, UniProt Q99607 1-663); details: protein: recombinant; tags: N-terminal GST; dsDNA, one strand shown
# In short: as §1
# ELK4 = biological target: T3, ELK4 (Homo sapiens, UniProt P28324-2 1-405); details: protein: recombinant; tags: N-terminal GST; dsDNA, one strand shown
# T3 sequence: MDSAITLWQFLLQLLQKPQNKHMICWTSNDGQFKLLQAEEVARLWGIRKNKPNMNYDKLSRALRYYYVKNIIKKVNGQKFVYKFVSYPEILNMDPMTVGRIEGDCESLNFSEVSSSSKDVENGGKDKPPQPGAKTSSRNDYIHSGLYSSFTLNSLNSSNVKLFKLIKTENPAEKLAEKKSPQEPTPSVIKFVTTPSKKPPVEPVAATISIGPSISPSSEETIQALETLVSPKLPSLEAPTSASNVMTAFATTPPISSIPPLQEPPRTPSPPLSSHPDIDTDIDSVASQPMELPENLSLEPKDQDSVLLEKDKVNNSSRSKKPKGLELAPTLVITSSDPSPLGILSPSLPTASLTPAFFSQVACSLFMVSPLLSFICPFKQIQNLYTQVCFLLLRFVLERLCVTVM
# In short: as §1
# ETV2 = biological target: T4, ETV2 (Homo sapiens, UniProt O00321 1-342); details: protein: recombinant; tags: N-terminal GST; dsDNA, one strand shown
# T4 sequence: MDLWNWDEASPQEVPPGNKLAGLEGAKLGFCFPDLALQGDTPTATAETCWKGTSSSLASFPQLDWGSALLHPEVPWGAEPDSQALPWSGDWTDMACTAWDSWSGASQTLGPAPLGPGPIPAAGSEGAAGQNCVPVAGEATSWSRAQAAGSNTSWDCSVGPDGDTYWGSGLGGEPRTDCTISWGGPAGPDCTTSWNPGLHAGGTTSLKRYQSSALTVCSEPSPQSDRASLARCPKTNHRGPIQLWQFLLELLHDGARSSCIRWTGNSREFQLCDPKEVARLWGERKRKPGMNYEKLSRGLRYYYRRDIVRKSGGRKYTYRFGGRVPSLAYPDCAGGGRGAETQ
# In short: as §1
# ELF3 = biological target: T5, ELF3 (Homo sapiens, UniProt P78545 1-371); details: protein: recombinant; tags: N-terminal GST; dsDNA, one strand shown
# T5 sequence: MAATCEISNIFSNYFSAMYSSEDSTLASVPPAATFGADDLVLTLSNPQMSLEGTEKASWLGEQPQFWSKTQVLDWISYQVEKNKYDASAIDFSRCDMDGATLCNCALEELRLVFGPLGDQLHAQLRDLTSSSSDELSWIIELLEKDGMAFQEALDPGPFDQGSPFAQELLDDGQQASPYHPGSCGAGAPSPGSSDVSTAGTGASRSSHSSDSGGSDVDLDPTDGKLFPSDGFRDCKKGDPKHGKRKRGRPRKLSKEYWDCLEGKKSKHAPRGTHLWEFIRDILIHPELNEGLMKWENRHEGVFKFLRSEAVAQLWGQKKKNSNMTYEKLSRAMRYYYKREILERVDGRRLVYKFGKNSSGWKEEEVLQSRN
# In short: as §1
# CRX = CRX (Homo sapiens, UniProt O43186 1-299); details: protein: recombinant; tags: N-terminal GST; dsDNA, one strand shown
# In short: as §1
# ETV1 = ETV1 (Homo sapiens, UniProt P50549 1-477); details: protein: recombinant; tags: N-terminal GST; dsDNA, one strand shown
# In short: as §1
# ERF = biological target: T6, ERF (Homo sapiens, UniProt P50548 1-548); details: protein: recombinant; tags: N-terminal GST; dsDNA, one strand shown
# T6 sequence: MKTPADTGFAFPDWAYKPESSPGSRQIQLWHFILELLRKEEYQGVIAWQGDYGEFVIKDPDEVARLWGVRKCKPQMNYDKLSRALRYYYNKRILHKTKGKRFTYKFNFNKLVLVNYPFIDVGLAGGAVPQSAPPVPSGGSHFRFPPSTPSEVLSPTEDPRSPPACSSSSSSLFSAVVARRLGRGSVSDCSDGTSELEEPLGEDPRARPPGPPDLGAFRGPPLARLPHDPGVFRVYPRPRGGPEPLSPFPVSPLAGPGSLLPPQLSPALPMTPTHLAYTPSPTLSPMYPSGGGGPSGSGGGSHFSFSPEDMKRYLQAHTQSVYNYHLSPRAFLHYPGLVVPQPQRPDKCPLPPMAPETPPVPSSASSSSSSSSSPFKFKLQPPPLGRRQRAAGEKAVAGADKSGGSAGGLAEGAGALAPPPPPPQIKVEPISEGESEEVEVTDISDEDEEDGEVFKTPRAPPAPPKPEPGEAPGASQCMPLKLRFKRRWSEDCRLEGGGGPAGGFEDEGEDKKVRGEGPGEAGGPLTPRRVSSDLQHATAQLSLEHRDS
# In short: as §1
# ETV3L = biological target: T7, ETV3L (Homo sapiens, UniProt Q6ZN32 1-361); details: protein: recombinant; tags: N-terminal GST; dsDNA, one strand shown
# T7 sequence: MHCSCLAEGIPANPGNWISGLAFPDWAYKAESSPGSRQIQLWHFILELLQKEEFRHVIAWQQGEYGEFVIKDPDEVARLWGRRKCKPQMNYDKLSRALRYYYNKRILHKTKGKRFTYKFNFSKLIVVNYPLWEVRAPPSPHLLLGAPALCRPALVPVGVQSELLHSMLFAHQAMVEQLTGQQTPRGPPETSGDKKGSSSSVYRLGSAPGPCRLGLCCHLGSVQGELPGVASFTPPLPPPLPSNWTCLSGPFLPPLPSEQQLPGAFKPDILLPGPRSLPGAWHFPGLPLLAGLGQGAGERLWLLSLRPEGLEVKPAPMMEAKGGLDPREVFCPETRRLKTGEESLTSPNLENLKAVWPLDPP
# In short: as §1
# ETS2 = biological target: T8, ETS2 (Homo sapiens, UniProt P15036 1-469); details: protein: recombinant; tags: N-terminal GST; dsDNA, one strand shown
# T8 sequence: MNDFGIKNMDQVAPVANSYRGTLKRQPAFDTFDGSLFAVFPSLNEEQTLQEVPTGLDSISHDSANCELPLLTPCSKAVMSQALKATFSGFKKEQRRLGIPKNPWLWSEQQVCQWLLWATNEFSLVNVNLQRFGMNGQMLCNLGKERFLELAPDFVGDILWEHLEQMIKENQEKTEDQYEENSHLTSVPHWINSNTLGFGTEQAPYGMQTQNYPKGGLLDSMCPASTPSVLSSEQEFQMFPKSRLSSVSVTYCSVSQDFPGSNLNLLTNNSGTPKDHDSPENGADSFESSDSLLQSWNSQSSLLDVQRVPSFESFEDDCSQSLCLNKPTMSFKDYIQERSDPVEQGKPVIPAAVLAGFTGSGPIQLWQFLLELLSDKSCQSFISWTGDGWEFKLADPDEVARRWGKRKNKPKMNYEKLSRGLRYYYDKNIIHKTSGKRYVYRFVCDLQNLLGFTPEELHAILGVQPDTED
# In short: as §1
# SPDEF = biological target: T9, SPDEF (Homo sapiens, UniProt O95238 1-335); details: protein: recombinant; tags: N-terminal GST; dsDNA, one strand shown
# T9 sequence: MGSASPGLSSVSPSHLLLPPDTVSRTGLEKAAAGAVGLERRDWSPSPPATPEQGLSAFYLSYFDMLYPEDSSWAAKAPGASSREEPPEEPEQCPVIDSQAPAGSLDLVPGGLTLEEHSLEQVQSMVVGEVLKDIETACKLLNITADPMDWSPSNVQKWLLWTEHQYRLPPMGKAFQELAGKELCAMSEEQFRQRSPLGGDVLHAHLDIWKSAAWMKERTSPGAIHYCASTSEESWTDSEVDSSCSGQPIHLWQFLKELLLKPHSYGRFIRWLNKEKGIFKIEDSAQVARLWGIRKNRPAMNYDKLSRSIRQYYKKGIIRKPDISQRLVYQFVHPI
# In short: as §1
# ETV7 = biological target: T10, ETV7 (Homo sapiens, UniProt Q9Y603 1-341); details: protein: recombinant; tags: N-terminal GST; dsDNA, one strand shown
# T10 sequence: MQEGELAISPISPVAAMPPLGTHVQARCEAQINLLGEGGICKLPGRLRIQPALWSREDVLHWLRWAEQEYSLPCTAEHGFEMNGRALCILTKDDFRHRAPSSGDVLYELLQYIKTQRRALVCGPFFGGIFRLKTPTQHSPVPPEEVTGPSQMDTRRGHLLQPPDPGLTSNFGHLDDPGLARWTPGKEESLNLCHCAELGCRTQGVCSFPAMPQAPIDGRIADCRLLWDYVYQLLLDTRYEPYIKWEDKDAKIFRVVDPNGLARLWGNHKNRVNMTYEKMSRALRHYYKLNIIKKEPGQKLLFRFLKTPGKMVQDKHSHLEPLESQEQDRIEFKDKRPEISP
# In short: as §1
# ELF5 = biological target: T11, ELF5 (Homo sapiens, UniProt Q9UKW6-2 1-255); details: protein: recombinant; tags: N-terminal GST; dsDNA, one strand shown
# T11 sequence: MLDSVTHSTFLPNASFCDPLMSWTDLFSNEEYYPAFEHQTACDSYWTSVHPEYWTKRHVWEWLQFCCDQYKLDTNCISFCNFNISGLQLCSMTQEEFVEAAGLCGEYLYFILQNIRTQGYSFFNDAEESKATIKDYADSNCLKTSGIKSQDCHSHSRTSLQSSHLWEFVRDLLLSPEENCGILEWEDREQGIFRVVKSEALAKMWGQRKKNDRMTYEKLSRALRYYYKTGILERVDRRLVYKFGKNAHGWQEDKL
# In short: as §1
# ETV3 = biological target: T12, ETV3 (Homo sapiens, UniProt P41162-2 1-143); details: protein: recombinant; tags: N-terminal GST; dsDNA, one strand shown
# T12 sequence: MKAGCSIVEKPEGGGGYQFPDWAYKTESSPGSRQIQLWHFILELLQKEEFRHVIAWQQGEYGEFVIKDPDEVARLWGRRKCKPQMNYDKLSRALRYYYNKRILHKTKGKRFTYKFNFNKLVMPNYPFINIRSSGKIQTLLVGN
# In short: as §1
# ETV6 = ETV6 (Homo sapiens, UniProt P41212 1-452); details: protein: recombinant; tags: N-terminal GST; dsDNA, one strand shown
# In short: as §1
# Sequence of CRX (O43186 whole entry): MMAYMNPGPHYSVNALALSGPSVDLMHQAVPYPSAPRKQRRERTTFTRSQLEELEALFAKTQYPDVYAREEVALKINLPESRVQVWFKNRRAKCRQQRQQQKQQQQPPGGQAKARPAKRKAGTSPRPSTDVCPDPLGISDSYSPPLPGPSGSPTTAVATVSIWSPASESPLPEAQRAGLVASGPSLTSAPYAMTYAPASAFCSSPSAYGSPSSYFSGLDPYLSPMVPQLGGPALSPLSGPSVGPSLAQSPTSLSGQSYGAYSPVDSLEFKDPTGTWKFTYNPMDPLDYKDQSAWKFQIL
# Sequence of HSF1 (Q00613 whole entry): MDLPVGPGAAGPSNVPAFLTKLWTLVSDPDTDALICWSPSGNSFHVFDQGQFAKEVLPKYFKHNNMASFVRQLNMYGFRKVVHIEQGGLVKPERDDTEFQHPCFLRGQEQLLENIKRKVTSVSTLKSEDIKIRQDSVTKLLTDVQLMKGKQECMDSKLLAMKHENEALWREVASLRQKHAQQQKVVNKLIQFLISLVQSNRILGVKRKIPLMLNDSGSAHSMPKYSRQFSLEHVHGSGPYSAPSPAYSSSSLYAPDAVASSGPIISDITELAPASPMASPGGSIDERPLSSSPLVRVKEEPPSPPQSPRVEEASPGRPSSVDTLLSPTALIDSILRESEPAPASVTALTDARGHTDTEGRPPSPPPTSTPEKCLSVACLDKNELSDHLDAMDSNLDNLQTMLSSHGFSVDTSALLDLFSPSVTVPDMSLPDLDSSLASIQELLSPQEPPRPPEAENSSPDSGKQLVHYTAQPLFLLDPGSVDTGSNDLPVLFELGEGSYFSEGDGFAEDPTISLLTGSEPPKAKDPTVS
# Sequence of ETV5 (P41161 whole entry): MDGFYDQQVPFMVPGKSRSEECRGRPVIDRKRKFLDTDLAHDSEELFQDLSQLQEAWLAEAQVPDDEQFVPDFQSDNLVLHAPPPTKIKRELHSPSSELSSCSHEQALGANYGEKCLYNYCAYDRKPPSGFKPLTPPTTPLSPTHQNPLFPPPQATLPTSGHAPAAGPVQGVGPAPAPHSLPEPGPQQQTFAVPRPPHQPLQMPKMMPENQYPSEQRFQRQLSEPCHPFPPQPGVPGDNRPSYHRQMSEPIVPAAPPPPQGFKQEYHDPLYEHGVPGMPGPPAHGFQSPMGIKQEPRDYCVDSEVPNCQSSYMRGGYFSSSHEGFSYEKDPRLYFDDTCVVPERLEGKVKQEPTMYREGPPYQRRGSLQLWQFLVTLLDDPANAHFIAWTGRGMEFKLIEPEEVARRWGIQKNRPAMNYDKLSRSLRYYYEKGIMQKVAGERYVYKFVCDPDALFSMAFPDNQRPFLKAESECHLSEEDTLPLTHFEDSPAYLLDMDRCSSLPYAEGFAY
# Sequence of ETV1 (P50549 whole entry): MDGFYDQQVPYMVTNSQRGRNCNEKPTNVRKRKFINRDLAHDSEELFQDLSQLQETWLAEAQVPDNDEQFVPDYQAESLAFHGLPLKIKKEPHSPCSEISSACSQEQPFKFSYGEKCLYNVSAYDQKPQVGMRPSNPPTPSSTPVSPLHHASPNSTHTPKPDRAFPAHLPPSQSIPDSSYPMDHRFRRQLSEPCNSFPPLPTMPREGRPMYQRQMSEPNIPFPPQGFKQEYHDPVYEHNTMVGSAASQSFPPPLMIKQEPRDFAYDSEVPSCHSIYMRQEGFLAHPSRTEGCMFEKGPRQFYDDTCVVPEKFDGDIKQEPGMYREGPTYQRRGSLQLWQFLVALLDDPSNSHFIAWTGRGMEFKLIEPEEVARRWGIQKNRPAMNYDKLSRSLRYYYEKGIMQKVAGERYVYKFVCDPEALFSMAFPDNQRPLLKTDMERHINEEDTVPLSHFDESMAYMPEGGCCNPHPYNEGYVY
# Sequence of ELF4 (Q99607 whole entry): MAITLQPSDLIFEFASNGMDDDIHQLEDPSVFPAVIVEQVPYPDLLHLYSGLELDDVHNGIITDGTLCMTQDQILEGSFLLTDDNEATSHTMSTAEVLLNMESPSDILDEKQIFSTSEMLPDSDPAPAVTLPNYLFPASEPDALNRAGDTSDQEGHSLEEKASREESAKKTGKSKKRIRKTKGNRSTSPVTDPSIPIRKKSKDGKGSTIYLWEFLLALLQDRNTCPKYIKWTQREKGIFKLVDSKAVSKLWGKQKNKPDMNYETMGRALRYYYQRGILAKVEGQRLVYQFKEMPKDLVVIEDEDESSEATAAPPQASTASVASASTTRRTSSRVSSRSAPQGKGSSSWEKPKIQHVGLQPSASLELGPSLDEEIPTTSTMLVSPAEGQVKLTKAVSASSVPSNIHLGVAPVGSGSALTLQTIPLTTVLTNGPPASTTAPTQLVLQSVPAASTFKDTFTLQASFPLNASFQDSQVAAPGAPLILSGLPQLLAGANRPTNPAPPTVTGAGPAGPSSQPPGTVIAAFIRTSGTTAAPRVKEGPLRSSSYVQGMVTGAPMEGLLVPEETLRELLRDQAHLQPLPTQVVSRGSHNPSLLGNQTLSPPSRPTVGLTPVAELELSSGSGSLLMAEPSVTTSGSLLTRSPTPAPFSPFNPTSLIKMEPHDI
# Sequence of ETV6 (P41212 whole entry): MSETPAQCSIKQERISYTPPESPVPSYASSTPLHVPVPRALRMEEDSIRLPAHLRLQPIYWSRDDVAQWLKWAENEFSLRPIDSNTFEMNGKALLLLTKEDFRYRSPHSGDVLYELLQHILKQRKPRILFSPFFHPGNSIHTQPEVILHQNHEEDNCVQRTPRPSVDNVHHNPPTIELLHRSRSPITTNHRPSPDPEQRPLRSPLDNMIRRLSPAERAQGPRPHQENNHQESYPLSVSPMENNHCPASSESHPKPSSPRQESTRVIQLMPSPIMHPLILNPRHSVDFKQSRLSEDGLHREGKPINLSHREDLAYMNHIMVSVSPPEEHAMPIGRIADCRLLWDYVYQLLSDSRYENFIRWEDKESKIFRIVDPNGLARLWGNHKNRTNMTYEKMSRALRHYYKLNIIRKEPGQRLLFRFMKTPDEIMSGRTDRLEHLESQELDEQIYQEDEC
sequence,measurement,setting,value
GCCTTT,binding signal,FEV,"1.41 fold enrichment (6-mer frequency, TF over GST control)"
same,binding signal,ETV5,"1.25 fold enrichment (6-mer frequency, TF over GST control)"
same,binding signal,HSF1,"1.24 fold enrichment (6-mer frequency, TF over GST control)"
same,binding signal,SPIC,"1.56 fold enrichment (6-mer frequency, TF over GST control)"
same,binding signal,ELF4,"1.36 fold enrichment (6-mer frequency, TF over GST control)"
same,binding signal,ELK4,"1.32 fold enrichment (6-mer frequency, TF over GST control)"
same,binding signal,ETV2,"1.53 fold enrichment (6-mer frequency, TF over GST control)"
same,binding signal,ELF3,"1.38 fold enrichment (6-mer frequency, TF over GST control)"
same,binding signal,CRX,"1.3 fold enrichment (6-mer frequency, TF over GST control)"
same,binding signal,ETV1,"1.34 fold enrichment (6-mer frequency, TF over GST control)"
same,binding signal,ERF,"1.29 fold enrichment (6-mer frequency, TF over GST control)"
same,binding signal,ETV3L,"1.27 fold enrichment (6-mer frequency, TF over GST control)"
same,binding signal,ETS2,"1.14 fold enrichment (6-mer frequency, TF over GST control)"
same,binding signal,SPDEF,"1.15 fold enrichment (6-mer frequency, TF over GST control)"
same,binding signal,ETV7,"1.18 fold enrichment (6-mer frequency, TF over GST control)"
same,binding signal,ELF5,"1.3 fold enrichment (6-mer frequency, TF over GST control)"
same,binding signal,ETV3,"1.33 fold enrichment (6-mer frequency, TF over GST control)"
same,binding signal,ETV6,"1.38 fold enrichment (6-mer frequency, TF over GST control)"
